According to PubChem BioAssay (NCATS):
Inconclusive results are not listed. Values without a mark were called inactive. Calls come from the whole dose curve; as a rule, active = well fitted curve in the direction sought with a large enough effect; inconclusive = small, poorly fitted or top-dose-only effect, or effect the other way, or another doubt; inactive = no such curve, though single readings can be large or run the other way. Numbered stars: 1 amine (or outer) side, 2 acyl side, 3 side chain; on linkers, the order of the positions; unused ones are H or OH. Bridge positions count the residues as written; N and C are the ends. Square brackets hold non-standard residues; d marks the D form. Peptide text beside a SMILES is read from it. ξ: configuration not given here. Phe(3R-OH) = O=C([C@@H](N[*:1])[C@H](O[*:3])c1ccccc1)[*:2]; NMeTrp(4-OMe) = CN[C@@H](Cc1c[nH]c2cccc(OC)c12)C(=O)O; ξThr(3R)(O-yl) = C[C@@H](O[*:3])C(N[*:1])C(=O)[*:2]; NMeThr(3ξ) = CN[C@H](C(=O)O)C(C)O; NMeL = CN[C@@H](CC(C)C)C(=O)O; NMeV = CN[C@H](C(=O)O)C(C)C; ξIle = CC[C@H](C)C(N)C(=O)O; ξV = CC(C)C(N)C(=O)O

Test: Cytotoxicity qHTS for assessment of Hepg2 cells membrane integrity screened against the NCATS CANVASS Library (AID 1347387)
Details: HepG2 LDH release (CytoTox-ONE) fluorescence, 5 h; series mostly up to 46.1 µM; cytotoxicity (LDH release): at the top concentration
From the text: Natural products and their derivatives continue to be wellsprings of nascent therapeutic potential. However, many laboratories have limited resources for biological evaluation, leaving their previously isolated or synthesized compounds largely or completely untested. To address this issue, the Canvass library of natural products was assembled (https://tripod.nih.gov/canvass), in collaboration with academic and industry researchers, for quantitative high-throughput screening (qHTS) across a diverse set of cell-based and biochemical assays. The pure (>85% purity by liquid chromatography/mass spectrometry [LC/MS]) Canvass library of 346 natural products were submitted by 45 academic laboratories and companies around the world. We collected pure natural products to circumvent deconvolution and structure elucidation due to time and resource limitations. The library was formatted into 1536-well plates and evaluated in 50 qHTS (in an 11-pnt concentration series) bioassays with broad scope of disease-relevant mechanisms. The resulting data set from 50 different assays was then systematically analyzed to identify overall trends and specific natural products with interesting biological activities. Reported herein are the results of each individual qHTS and their corresponding assay protocol. The membrane integrity assay is a fluorometric method for estimating the number of nonviable cells. The assay measures the release of lactate dehydrogenase (LDH) from cells with a damaged cellular membrane. The amount of fluorescence is proportional to the number of lysed cells. National Center for Advancing Translational Sciences (NCATS), Rockville, MD National Institute of Health (NIH), Bethesda, Maryland
Membrane Integrity-screen protocol: 1. In black solid-bottom 1536 well plates, 5 uL of HepG2 cell suspension was dispensed using the Multidrop Combi (Thermo Fisher Scientific) at a final concentration of 2000 cells / well (columns 2-48). 2. The assay plates were incubated overnight at 37C, 5% CO2 to allow the cells to acclimate and attach. 3. 23 nL of compounds (in DMSO), vehicle control (DMSO) or control compound were pin transferred into the assay plates using the Kalypsis pin tool (Wako USA) equipped with a 1536 well pin heads, resulting in final concentration of 0.59 nM - 46 uM. 4. The assay plates were further incubated for 5 hr at 37C, 5% CO2. 5. 5 uL of CytoTox-ONE Membrane Integrity Assay reagent was added to the plates using the BioRAPTR dispenser followed by a 10 min room temperature incubation. 6. The fluorescence signal was measured using the EnVision plate reader (PerkinElmer) using a 560 nm excitation and 590 nm emission filters.

Structure (SMILES)	cytotoxicity (LDH release)
CO[C@H]1/C=C/CC[C@@H](S[C@@H]2O[C@H](CO)[C@@H](O)[C@H](O)[C@H]2O)CC(=O)O[C@@H](/C(C)=C/[C@H](C)C(=O)CCCC2CC(=O)NC(=O)C2)[C@@H](C)[C@@H]1O	-1.12
CN1CCc2cc3c(c4c2[C@H]1[C@@H](O)c1ccccc1-4)OCO3	-2.88
C1=C2CCCN[C@@H]2[C@@H]2CCN3CCCC[C@@H]3[C@H](C1)C2	-0.696
Oc1ccc(/C=C2/c3cc(O)cc(O)c3C(c3ccc(O)cc3)[C@H]2c2cc(O)cc(O)c2)cc1 (stereo not given in full)	-1.5
C[C@@]12CCC[C@@](C)(C(=O)O)[C@H]1C[C@@H](O)[C@]13C[C@H]4C[C@H](O[C@@]4(C)C1)[C@@H]23	1.76
C=C1C[C@@]23C=CC(=O)[C@@](C)(CCC(=O)Nc4c(OC5O[C@H](CO)[C@@H](O)[C@H](O)[C@H]5O)ccc(C(=O)O)c4O)C2C[C@@H]1CC3 (stereo not given in full)	0.881
Oc1ccc(C2c3c(O)cc(O)cc3[C@@H]3C(c4ccc(O)cc4)c4c(O)cc(O)cc4[C@H]23)cc1 (stereo not given in full)	-0.985
C[C@@H]1O[C@@H](Oc2c(-c3ccc(O)cc3)oc3cc(O)cc(O)c3c2=O)[C@H](O)[C@H](O)[C@H]1O	-2.17
C=CC(C)(C)C(=O)[C@@H](C)[C@@H]1CC[C@](C)(C=C)O1	0.771
COc1cc(O)c2c3c(c(O)cc(C)c13)C(=O)OC2	-1.87
CC1(C)CCC[C@]2(C)[C@@H]1CC[C@@]13C[C@@H](CC[C@H]12)C(C)(O)C3 (stereo not given in full)	0.736
CCCCCCC[C@@H](C/C=C/CCC(=O)NCCc1c[nH]c2ccccc12)OC	0.844
C=C[C@]1(C)CC[C@@H]([C@H](C)C(=O)/C=C/C(C)C)O1	-0.397
C[C@]12CC[C@]3(C1)[C@H](CC2=O)CC(OC(=O)c1ccccc1)[C@H]1[C@@](CO)(C(=O)O)CCC[C@@]13C (stereo not given in full)	0.308
CC1C(=O)C23CCC1C[C@]21O[C@@H]2C(C)(C)C=CC(=O)[C@@]23COC1=O (stereo not given in full)	-1.47
O=c1cc(-c2ccc(O)cc2)oc2c([C@@H]3OC(CO)[C@H](O)[C@@H](O)[C@H]3O)c(O)cc(O)c12 (stereo not given in full)	-2.19
C=C1C[C@@]23C=CC(=O)[C@@](C)(CCC(=O)Nc4c(O)ccc(C(=O)O)c4O)C2C[C@@H]1C(O)C3 (stereo not given in full)	1.16
C=C1C(=O)C[C@H]2C[C@@H]1[C@]2(C)CCC=C(C)C	0.479
C[C@@H](O)[C@H]1OC(=O)C=C2[C@]3(C)[C@H]4[C@H](OC(=O)[C@@]4(C)[C@@H](O)[C@H]4O[C@H]43)[C@H]3O[C@@]231	-0.342
CC[C@H](C)C(NC(=O)[C@@H](NC)C(C)C)C(=O)NC1C(=O)N(C)[C@@H](C(C)O)C(=O)N[C@@H](C(C)C)C(=O)N(C)[C@@H](CC(C)C)C(=O)NC(C(C)C)C(=O)N(C)[C@@H](C(C)C)C(=O)N(C)[C@@H](Cc2c[nH]c3cccc(OC)c23)C(=O)N[C@@H](C(C)C)C(=O)N[C@@H]([C@H](O)c2ccccc2)C(=O)N[C@@H](C(C)C)C(=O)O[C@@H]1C (stereo partly drawn) (H-[NMeV][ξIle][ξThr(3R)(O-yl)][NMeThr(3ξ)]V[NMeL][ξV][NMeV][NMeTrp(4-OMe)]V[Phe(3R-OH)]V; ester 3-C)	0.795

Structure (SMILES)	cytotoxicity (LDH release)
C=C(C)CC[C@H](Cc1c(O)cc(O)c2c1O[C@H](c1ccc(O)cc1O)CC2=O)C(=C)C	1.07
COc1ccc(/C=C2\COc3cc(O)ccc3C2=O)cc1	2.14
O=C1C[C@@H](c2ccc(O)c(-c3c(O)cc(O)c4c3O[C@H](c3ccc(O)cc3)CC4=O)c2)Oc2cc(O)cc(O)c21	1.07 [at 27.5 µM]
CO[C@@H]1C[C@@H](C[C@H]2CC[C@H](C)[C@H]([C@@H](C)C(=O)O)O2)O[C@]2(O[C@](C)([C@H]3CC[C@@](C)([C@@H]4O[C@@H]([C@H]5O[C@](C)(O)[C@H](C)C[C@@H]5C)C[C@@H]4C)O3)C[C@H]2C)[C@@H]1C	5.65
C[C@@H]1O[C@@H](O[C@@H]2[C@@H](O)[C@H](O[C@@H]3[C@@H](O)[C@@H](O)C(O[C@H]4[C@H](OC(=O)[C@]56CCC(C)(C)C[C@H]5C5=CCC7[C@@]8(C)C[C@H](O)[C@H](O[C@@H]9C[C@H](CO)[C@@H](O)[C@H](O)[C@H]9O)[C@@](C)(CO)C8[C@H](O)C[C@@]7(C)[C@]5(C)CC6)OC[C@H](O)[C@@H]4O)O[C@H]3C)OC[C@H]2O)[C@H](O)[C@H](O)[C@H]1O (stereo not given in full)	0.326 [at 27.5 µM]
C=C[C@@]1(C)CC[C@@H]([C@H](C)C(=O)/C=C/C(C)C)O1	1.13
CCCCCCCCC[C@@H]1C[C@@H]2CC[C@H]3[C@@H](C(=O)OCCCCN=C(N)N)[C@@H](C)N=C(N1)N23	0.638 [at 27.5 µM]
CC(=O)O[C@H]1CC[C@@]2(C)C(CC[C@]3(C)C2CC=C2C4CC(C)(C)CC[C@]4(C)CC[C@]23C)C1(C)C (stereo not given in full)	-1.29
C[C@H]1C[C@@H]([C@@H]2CC[C@]34O[C@H](CC[C@@]35C[C@H](C)C(=O)O5)CN24)OC1=O	1.05
CN1C(=O)C2C(N=CN2C)N(C)C1=O (stereo not given)	-0.514
CC1C(=O)C23CCC1C[C@@]21O[C@H]2C(C)(C)C=CC(=O)[C@@]23COC1=O (stereo not given in full)	1.15
O=C(O)CC1OCc2c(O)cccc21 (stereo not given)	1.38
C/C=C/C(=O)[C@@H](C)C1=CC(=O)C2=C(O[C@@]34CC[C@H](O)C(C)(C)[C@@H]3CC[C@H](C)[C@@]4(C)C2)C1=O	4.34
O=C(O)CC1OC(=O)c2c(O)cccc21 (stereo not given)	-1.32
O=C(O)Cc1c[nH]c2ccccc12	-0.533
C/C(=C\[C@H](C)C(=O)CCCC1CC(=O)NC(=O)C1)[C@@H]1OC(=O)/C=C/CC/C=C/C[C@@H](O)[C@@H]1C	-1.5
COc1c(O)cc2oc(-c3ccccc3)cc(=O)c2c1O	-2.53
CC[C@@H]1C[C@@]2(CC)OC(=O)[C@@]3(CC)OC(=O)[C@@H]1[C@@H]23	0.953
Cc1cc(O)cc2oc(C[C@H](C)O)cc(=O)c12	-2.27
CC1=CC[C@@]2(C[C@@H]1O)[C@@H](C(=O)O)CC[C@H]2C(C)C	0.901
